Among the data in PubChem BioAssay (NCI) are growth inhibition values, retold here.

Compounds without any hit were thinned out: in the full panel of roughly 79,000, 15% have a hit. A number with no mark means an inactive call. Calls of active or inactive are those of the source. Rule as the data show it: active = growth inhibition above about 70%; inactive = the rest.

A short description of assay [1]: NCI Yeast Anticancer Drug Screen. Data for the rad50 strain (AID 155).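 Also: 0% = growth of vehicle-only cultures of the same strain.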 The note with it: S. cerevisiae rad50 strain growth inhibition; at 50.0 µM; hits give high values. An outline of the steps: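 DNA repair mutant yeast, compound exposure, growth read-out; inhibition is taken relative to vehicle.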
Assay [2] can be described thus: NCI Yeast Anticancer Drug Screen. Data for the mec2-1 strain (AID 157). The following applies: S. cerevisiae mec2-1 strain, at 50.0 µM, hits give high values. The essentials:
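mec2-1 yeast strain, carrying an alteration in DNA damage repair or cell cycle control, was exposed to compounds; growth inhibition was measured relative to vehicle-treated controls.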

Assay [3] can be described thus: NCI Yeast Anticancer Drug Screen. Data for the sgs1 mgt1 strain (AID 161).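 Also: 0% = growth of cultures given vehicle only.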 The note with it: S. cerevisiae sgs1 mgt1 strain, at 50.0 µM, hits give high values. The essentials: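 This yeast growth screen uses a strain with defined DNA-repair lesions; compound-treated growth is compared with vehicle-treated growth.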
Assay [4] is described as follows: NCI Yeast Anticancer Drug Screen. Data for the cln2 rad14 strain (AID 165).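 Also: 0% = growth equal to vehicle treated cultures.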 The following applies: S. cerevisiae cln2 rad14 strain, at 50.0 µM, hits give high values. An outline of the steps:
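Yeast carrying cln2 and rad14 alterations (cell cycle control and DNA damage repair) were exposed to compounds. Growth inhibition was measured against vehicle-treated controls.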

Assay [5] can be described thus: NCI Yeast Anticancer Drug Screen. Data for the bub3 strain (AID 167). The note with it: S. cerevisiae bub3 mutant strain, at 50.0 µM, hits give high values. The essentials:
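In this screen, a yeast mutant lacking normal mitotic checkpoint function is challenged with compound. Relative growth versus vehicle gives the inhibition value.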

Assay [6] is described as follows: NCI Yeast Anticancer Drug Screen. Data for the mlh1 rad18 strain (AID 175). The note with it: S. cerevisiae mlh1 rad18 strain growth inhibition; at 50.0 µM; hits give high values. The essentials: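 Growth inhibition of the yeast strain was measured after compound exposure and expressed relative to vehicle-treated controls. The strain carries defined defects in DNA damage repair.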

In the case of `Clc1cccc(-c2nnc(-c3nn(-c4ccccc4)c4nc5ccccc5nc34)o2)c1`, the growth inhibition in assay [1] was -16.4%; in assay [2], -31.3%; in assay [3], -47.2%; in assay [4], 6.1%; in assay [5], -17.1%; in assay [6], -10.8%.
`CCC(CO)Nc1nncc2ccccc12` (stereo not given): the growth inhibition in assay [1] is 2.4%; in assay [2], -3.45%; in assay [3], 1.35%; in assay [4], -31.5%; in assay [5] it was -10.6%; in assay [6], -12.3%.
Regarding `N#C/C(=C\Nc1ccccn1)C(=O)c1ccco1`, the growth inhibition in assay [1] is 6.85%; in assay [2], -19.8%; in assay [3], -19.6%; in assay [4], -0.5%; in assay [5] it was -55.9%; in assay [6], -3.05%.
Regarding `CC(=O)N(C)CCc1c[nH]c2ccccc12`, the growth inhibition in assay [1] is -18.4%; in assay [2], -37.5%; in assay [3] it was -33.9%; in assay [4], 13.2%; in assay [5] it was 9.85%; in assay [6] it was -4.8%.
Take `Nc1nc(NC(=O)C2=NS(=O)(=O)c3cc(S(N)(=O)=O)c(Cl)cc3N2)n[nH]1`: the growth inhibition in assay [1] is -8.9%; in assay [2] it was -26.2%; in assay [3], -3.85%; in assay [4] it was 9.7%; in assay [5], 0.7%; in assay [6], -2.3%.
Regarding `CC(C)(C)OC(=O)N/N=C(/N)Cc1ccccc1`, the growth inhibition was -36.2% in assay [1]; -3.65% in assay [2]; -18.4% in assay [3]; 6.5% in assay [4]; 6.4% in assay [5]; 5.55% in assay [6].
Take `COc1cc(/C(C#N)=C/c2ccccn2)c([N+](=O)[O-])cc1OC`: the growth inhibition in assay [1] is -7.9%; in assay [2] it was -2%; in assay [3], 6%; in assay [4], -36.6%; in assay [5], 4.5%; in assay [6], -5.9%.
As for `Nc1ccc(C(=O)c2ccccc2)cc1Cl`, the growth inhibition in assay [1] was 60.7%; in assay [2], 35%; in assay [3], 56.4%; in assay [4], 6.75%; in assay [5], 36.2%; in assay [6] it was 36.1%.
Regarding `CSc1cccc(N=C(C#N)C2=C(O)c3ccccc3C2=O)c1`, the growth inhibition in assay [1] is 21.1%; in assay [2], 1.85%; in assay [3] it was 9.65%; in assay [4], 38.6%; in assay [5], 21.5%; in assay [6], 24.4%.
Take `BrC1c2ccccc2-c2nc3ccccc3nc21` (stereo not given): the growth inhibition in assay [1] was 11.2%; in assay [2] it was 4.6%; in assay [3], 1.6%; in assay [4] it was 56.2%; in assay [5] it was 17.1%; in assay [6] it was 29.9%.
In the case of `CCCCC(CCC)OC(=O)Nc1cccc2ccccc12` (stereo not given), the growth inhibition in assay [1] is 35.1%; in assay [2], 0.35%; in assay [3], 3.35%; in assay [4] it was -16.1%; in assay [5], -0.15%; in assay [6], 40%.
As to `CC/C(=N/N(C)C)C(=O)OC(C)(C)C`, the growth inhibition in assay [1] is -42.9%; in assay [2], -24.6%; in assay [3], -15.8%; in assay [4], -44.6%; in assay [5], 1.35%; in assay [6] it was -4.2%.
Consider `CC1COB(c2ccccc2)OCC(C)N1CNC(=O)C1=C(O)C2(O)C(O)=C3C(=O)C4C(O)=CC=CC4C(C)(O)C3CC2C(N(C)C)C1=O` (stereo not given), for which the growth inhibition in assay [1] was -8.75%; in assay [2] it was 33.2%; in assay [3] it was 34.6%; in assay [4] it was -16.6%; in assay [5] it was -6.85%; in assay [6] it was 38.6%.
With `Oc1ccccc1C1SCSCS1`, the growth inhibition in assay [1] was 14.8%; in assay [2], 12.9%; in assay [3] it was 14.1%; in assay [4], -3.3%; in assay [5], -10.4%; in assay [6] it was 5.85%.
Take `O=C(NCc1ccccc1)C(O)c1ccccc1` (stereo not given): the growth inhibition in assay [1] is 25.2%; in assay [2], 4.8%; in assay [3], -1.25%; in assay [4], 0.6%; in assay [5], 8.2%; in assay [6], 12.7%.
As to `Clc1c(-c2ccccc2)oc2nc3ccccc3nc12`, the growth inhibition is 13.9% in assay [1]; 6.85% in assay [2]; 13.6% in assay [3]; 21.6% in assay [4]; -1.55% in assay [5]; 26.2% in assay [6].
For `O=c1ccn2cnc3c(ncn3C3OC(CO)C(O)C3O)c2n1` (stereo not given), the growth inhibition in assay [1] was 4.8%; in assay [2], 9%; in assay [3], 10.2%; in assay [4], 7.2%; in assay [5], -10.9%; in assay [6], 9.85%.
`CCN1CSC(=S)N(Cc2ccccc2)C1`: the growth inhibition in assay [1] was 16.9%; in assay [2], 6.3%; in assay [3] it was 50.3%; in assay [4], 4.55%; in assay [5], 28.2%; in assay [6], 32.6%.
Consider `ClC(Cl)(Cl)SSC(=Nc1ccccc1)SSC(Cl)(Cl)Cl`, for which the growth inhibition in assay [1] is 70.8% (active); in assay [2], 21.4%; in assay [3], 51.6%; in assay [4], -0.8%; in assay [5], 64.3%; in assay [6], 69.5%.
For `COc1ccc(C(=O)c2ccc(Cl)cc2)c(O)c1OC`, the growth inhibition in assay [1] is -5.85%; in assay [2], -6.55%; in assay [3] it was -1.7%; in assay [4], 3.9%; in assay [5], 19.4%; in assay [6] it was -9.4%.
